FBW7 act = activators of human E3 ligase FBW7; Q969H0; AlphaScreen FBW7–phospho-cyclin E peptide binding, activator screen; normalized activity (activation), % at 26.1 µM; 650,000 compounds, 0.13% hits; AID 1259310; in the data active = normalized activity above about 1.9%;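 also: purified mutant Fbw7 with reduced substrate affinity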
TEAD-YAP inh = TEAD-YAP interaction inhibition; HEK-TIYL cells, TEAD-Gal4/YAP UAS-luciferase luminescence; inhibition, % at 9.12 µM; 640,000 compounds, 1.4% hits; in the data active = inhibition above about 32%
GPR151 activ = human GPR151 activation; activation, % at 11.2 µM; PathHunter beta-arrestin GPR151 cells, luminescence; Q8TDV0; 650,000 compounds, 1% hits; in the data active = activation above about 4.9%
Target sequence (Q8TDV0 whole entry, looked up): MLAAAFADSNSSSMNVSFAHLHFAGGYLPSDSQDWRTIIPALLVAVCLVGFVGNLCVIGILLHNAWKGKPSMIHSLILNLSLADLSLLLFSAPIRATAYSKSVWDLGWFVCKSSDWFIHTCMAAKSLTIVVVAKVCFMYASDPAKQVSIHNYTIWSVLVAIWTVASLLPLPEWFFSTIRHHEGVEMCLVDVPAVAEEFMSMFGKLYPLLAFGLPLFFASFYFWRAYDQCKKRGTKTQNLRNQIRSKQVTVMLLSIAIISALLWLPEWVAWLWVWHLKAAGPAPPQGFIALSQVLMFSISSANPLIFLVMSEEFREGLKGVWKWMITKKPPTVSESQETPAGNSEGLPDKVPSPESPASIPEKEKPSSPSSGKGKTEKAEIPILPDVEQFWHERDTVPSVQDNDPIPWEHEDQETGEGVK
MITF inh = blocks human microphthalmia-associated transcription factor | inhibition, % at 2.6 µM | O75030 | 650,000 compounds, 0.91% hits | AID 1259374 | AlphaScreen MITF homodimerization, bead proximity signal; in the data active = inhibition above about 50%
MITF inh conf = confirmation of human MITF inhibitors; shares compounds with MITF inh; AlphaScreen MITF homodimerization, biotin/His-MITF beads; inhibition, % at 2.6 µM; 4,700 compounds, 16% hits; AID 1259372;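 active = inhibition above a cutoff derived from the DMSO control wells, cut at about 28% in these data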;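 also: inhibitors lower the bead chemiluminescence by keeping MITF from dimerizing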
AlphaScreen DR = optically interferes with AlphaScreen signal in dose response; shares compounds with MITF inh; AlphaScreen optical interference counterscreen, cell-free; 480 compounds, 6% hits; AID 1259373; IC50, µM; call rule not given here
AS interf ctr = counter-screen: compounds optically interfering with AlphaScreen. shares compounds with MITF inh. LysRS AlphaScreen counterscreen, signal interference, triplicate. 4,700 compounds, 7.6% hits. inhibition, % at 2.6 µM;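 active = inhibition above a cutoff derived from the DMSO control wells, cut at about 30% in these data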
Hits are given with their value; n = inactive; x = no result shown. A selection: hits, their analogues and other compounds. The true share with any hit is near 3.5%.

SMILES	FBW7 act	TEAD-YAP inh	GPR151 activ	MITF inh	MITF inh conf	AS interf ctr	others
N#Cc1ccccc1NC(=O)CN1CCN(Cc2ccccc2)CC1	n	n	n	60	n	n
O=C(NCc1ccccc1)C1CCN(c2ccc(Nc3ccc(-n4ccnc4)cc3)nn2)CC1	n	n	n	n	x	x
CC1CN(Cc2ccc(C(F)(F)F)cc2)CC(C)O1 (centres undefined)	n	n	n	55.2	n	n
O=C(c1cc(Cl)ccc1[N+](=O)[O-])n1cnc2ccccc21	n	n	n	n	x	x
CN(CCc1ccccn1)Cc1c[nH]c2ccccc12	n	n	n	74	n	n
COc1cccc(C(=O)Nc2ccc3nc(C)n(-c4ccc(Cl)cc4)c(=O)c3c2)c1OC	n	n	n	n	x	x
COc1cc(CN2CCN(C3CCN(Cc4ccccc4)CC3)CC2)cc(OC)c1OC	n	n	n	59.4	n	n
Cn1c(=O)c2c(nc3n2CC(=O)N3c2ccc(F)cc2F)n(C)c1=O	n	n	n	n	x	x
OC(CNCCCn1ccnc1)COc1cccc2ccccc12 (centres undefined)	n	n	n	83.6	n	n
CCCC(CCC)C(=O)NCCS(=O)(=O)N1CCN(c2cccc(C)c2)CC1	n	n	n	n	x	x
CC(C)NC(=O)c1ccc2c(=O)n(CCC3=CCCCC3)c(=S)[nH]c2c1	n	n	n	84	n	n
COc1ccc(OC)c(CN2CCCC(C(=O)N3CCCCC3)C2)c1 (centres undefined)	n	n	n	77.9	n	n
N#CC(C#N)=Cc1cccn1-c1ccc(C(=O)O)cc1	n	n	n	63	61	n	AlphaScreen DR=n
CC(C)c1ccccc1OCC(O)CNC1CCN(Cc2ccccc2)C1 (centres undefined)	n	n	n	69	n	n
COc1ccc(C(=O)Nc2c(C(=O)c3ccc(OC)cc3)oc3ccccc23)cc1	n	n	n	n	x	x
CCCC(c1nnnn1CC1CCCO1)N1CCN(c2cccc(C(F)(F)F)c2)CC1 (centres undefined)	n	n	n	n	x	x
CC1(C)CCCC2=C1CC(C(=O)O)C(C(=O)N1CCCCC1)C2 (centres undefined)	n	n	n	85	n	n
COc1ccc(S(=O)(=O)NC(C)C(=O)Nc2ccccc2)cc1 (centres undefined)	n	n	n	n	x	x
CC(=O)c1ccc2c(c1)CC(c1nc3ncc(-c4ccnc(N)n4)cc3[nH]1)CO2 (centres undefined)	n	n	n	51	n	n
CCOC(=O)C1C(=O)CC(C)(O)C(C(=O)OCC)C1c1ccc(CC)cc1 (centres undefined)	n	n	n	n	x	x
O=S(=O)(O)c1ccc(N/N=C/C2=C(N3CCOCC3)C(=C\c3ccccc3)/CC2)cc1	n	n	n	n	x	x
O=[N+]([O-])c1cc([N+](=O)[O-])c2cccnc2c1Sc1nnc(-c2ccco2)o1	n	n	n	n	x	x
COC(=O)n1nnnc1CN(Cc1ccco1)Cc1cc2ccc(OC)cc2[nH]c1=O	n	n	n	n	x	x
CN1CCN(CC(=O)Nc2ccc(N3CCCCCC3)cc2)CC1	n	n	n	55	n	37
O=C(N/N=C/c1ccco1)c1cc(Cl)ccc1O	n	n	n	n	x	x
SMILES	FBW7 act	TEAD-YAP inh	GPR151 activ	MITF inh	MITF inh conf	AS interf ctr	others
CC(C)CNC(=O)C(=O)NCC1OCCCN1S(=O)(=O)c1ccc(Cl)cc1 (centres undefined)	n	n	n	64	n	n
CC1=C(C(=O)OCc2ccc3c(c2)OCO3)C(c2ccccc2OC(C)C)NC(=O)N1 (centres undefined)	n	n	n	n	x	x
O=C(NCC(c1cccs1)S(=O)(=O)c1ccc(Cl)cc1)c1ccco1 (centres undefined)	n	n	n	70	59	n	AlphaScreen DR=n
COc1ccc([N+](=O)[O-])cc1NC(=O)C1(c2ccc(OC)c(OC)c2)CCCC1	n	n	n	53.5	n	n
C/C(=N\NC(=O)c1cc2c(s1)CCCC2)c1ccccc1O	n	n	n	n	x	x
O=C(c1cccc(Cl)c1)N1CCC(N2CCN(c3ccccc3)CC2)CC1	n	n	n	79	n	n
CCc1ccccc1NC(=O)c1ccc(SCc2ccc(OC)cc2)c([N+](=O)[O-])c1	n	n	n	n	x	x
O=C(CSc1ccc(-c2cccnc2)nn1)NCc1ccccc1	n	n	n	51	n	n
CCOc1cc(CN2CCN(Cc3ccc([N+](=O)[O-])cc3)CC2)ccc1OC	n	n	n	68	n	n
Fc1ccc(N2CCN(Cc3ccco3)CC2)cc1	n	n	n	52	n	n
Cc1ccc2nsnc2c1S(=O)(=O)N1CCN(C)CC1	n	n	n	n	x	x
c1ccc(-c2ccc(OCCCN3CCNCC3)cc2)cc1	n	n	n	n	x	x
O=C(O)CN1C(=O)/C(=C\c2cc(Cl)ccc2O)SC1=S	n	n	n	n	x	x
Cc1ccc(C(=O)N/N=C/c2ccc(F)cc2)cc1	n	n	n	n	x	x
COc1ccc(OC)c(C2NC(=S)NC(C)=C2C(=O)Nc2ccc(C)cc2C)c1 (centres undefined)	n	n	n	n	x	x
Clc1ccc(N2CCN(Cc3ccoc3)CC2)cc1	n	n	n	n	x	x
COc1ccc(Cl)cc1NC(=S)Nc1cccc(S(=O)(=O)N2CCOCC2)c1	n	n	n	n	x	x
COc1ccc(NC(C)C(=O)N/N=C/c2ccccc2OC)cc1 (centres undefined)	n	n	n	n	x	x
Cc1nc(-c2ccc3cnc(Nc4ccc(-n5cnc(N6CCOCC6)n5)cc4)nc3c2)n[nH]1	n	n	n	n	x	x
O=C(NCCSc1ccccc1)c1cccnc1	n	n	n	77	n	n
COc1cc(/C=C2\C(C)=C([N+](=O)[O-])CS2(=O)=O)ccc1O	n	n	n	87.3	75.7	n	AlphaScreen DR=n
COc1ccc(OCCCN2CCN(c3ccccc3OC)CC2)cc1	n	n	n	81	53	39
CCCOc1ccc(C2Oc3ccc(Br)cc3C3CC(c4ccc(Cl)cc4)=NN32)cc1 (centres undefined)	n	n	n	74.4	n	n
CCN(C(=O)Cn1cnc2ccccc21)c1cccc2ccccc12	n	n	n	n	x	x
CCCn1c(SC(C(=O)NC(N)=O)C(C)C)nc2ccccc2c1=O (centres undefined)	n	n	n	55	n	n
CCOC(=O)NC(c1c(N)n(C)c(=O)n(C)c1=O)(C(F)(F)F)C(F)(F)F	n	n	n	n	x	x
CCOC1=CC(c2ccc3c(c2)OCO3)CC(=O)c2c(C)oc(C)c21 (centres undefined)	n	n	n	57.1	42.4	n	AlphaScreen DR=n
CCCn1c(=O)c2c(nc3n(-c4ccccc4C)c(C)cn23)n(C)c1=O	n	n	n	n	x	x
COC(=O)c1ccccc1NC(=O)NNC(=O)c1cc2ccccc2cc1O	n	n	n	n	x	x
FC(F)(F)c1ccccc1CN1CCN(Cc2ccccn2)CC1	n	n	n	78	n	n
